Compound activity from PubChem.
GBA mod: alters purified human glucocerebrosidase activity; purified enzyme, resorufin glucoside fluorescence (screen aimed at inhibitors), 20 min; P04062; Potency, µM; AID 360; hit rate 1.1% among 48,000; in the data active = potency below about 15 µM; inconclusive = mostly about 16 µM to 33 µM;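 also: the screen sought inhibitors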
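Wild-type enzyme at 0.2 nM final in 50mM citric acid/KH2PO4, 10mM sodium taurocholate, 0.01% tween-20, pH 5.9, with resorufin beta-D-glucopyranoside at 30 uM final. Compounds titrated, 20 min at RT, red fluorescence read; AC50 from titration.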
ERK AVP block: blocks ERK signaling stimulated by vasopressin | HEK293-V1b, vasopressin-stimulated pERK AlphaScreen | Potency, µM (doses to about 57.5 µM), inactives show at the top dose activity, negative = inhibition, most hits filed as inhibitors | hit rate 0.99% among 72,000; also: % is scaled to controls: 0 for no effect and ±100 for the full control effect; nearly all actives have a fitted effect of over 55% in size
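HEK293 cells stably expressing V1b receptor, preincubated 30 min at 37 °C with compound, then stimulated 5 min with 25 nM vasopressin. Phospho-ERK by AlphaScreen SureFire after 5 h RT; normalized to DMSO and vasopressin; AC50 by Hill fit.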
Luciferase inh: inhibitors of firefly luciferase; purified firefly luciferase, luminescence, 8 min; Potency, µM (doses to about 57.1 µM), without a hit: at the top dose activity change, negative = inhibition, most hits filed as inhibitors; hit rate 2.2% among 72,000; also: % is scaled to controls: 0 for no effect and ±100 for the full control effect; nearly all actives have a fitted effect of over 40% in size
Target sequence (P08659 whole entry, looked up): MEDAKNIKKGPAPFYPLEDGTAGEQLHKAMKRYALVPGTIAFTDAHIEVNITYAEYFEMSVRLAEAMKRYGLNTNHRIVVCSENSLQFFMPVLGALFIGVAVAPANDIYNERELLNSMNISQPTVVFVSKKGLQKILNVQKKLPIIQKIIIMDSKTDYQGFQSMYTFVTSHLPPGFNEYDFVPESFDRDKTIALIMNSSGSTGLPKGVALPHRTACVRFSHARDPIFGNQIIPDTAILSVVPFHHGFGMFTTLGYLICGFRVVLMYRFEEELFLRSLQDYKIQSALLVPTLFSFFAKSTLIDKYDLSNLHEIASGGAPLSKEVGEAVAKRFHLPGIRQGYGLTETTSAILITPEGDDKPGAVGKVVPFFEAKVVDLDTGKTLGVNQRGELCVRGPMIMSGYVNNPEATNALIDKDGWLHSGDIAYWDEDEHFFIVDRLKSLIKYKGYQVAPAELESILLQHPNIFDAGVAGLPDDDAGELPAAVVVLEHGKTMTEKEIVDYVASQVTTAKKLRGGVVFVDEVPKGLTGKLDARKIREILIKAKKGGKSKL
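Compounds were tested as concentration series (qHTS) against purified P. pyralis luciferase with luciferin and 10 uM ATP in 50 mM imidazole pH 7.2, 50 mM KCl, 7 mM MgCl2, 0.01% Tween 20, 0.05% BSA. Luminescence was read after 8 min at ambient temperature.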
Bst PK mod: pyruvate kinase (B. stearothermophilus) modulation | purified pyruvate kinase, luminescence ATP production; ribose 5-phosphate activator present at AC10 | Potency, µM | hit rate 1.2% among 51,000; in the data active = potency below about 11 µM; inconclusive = mostly about 12 µM to 25 µM;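 the screen sought inhibitors and activators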;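 also: scaled between full activation by ribose 5 phosphate and full inhibition by luteolin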
Numbers without * were called inactive; ! = a repeat was not active; [ ] = another dose, or the depositor's remark. Only some compounds are listed: those with a hit (about 3.9% of all), similar ones and a draw of the others. Unless noted, calls follow the shape of the dose curve; as a rule, active = well fitted curve in the direction sought with a large enough effect; inconclusive = small, poorly fitted or top-dose-only effect, or another doubt; inactive = no such curve, though single readings can be large; an effect the other way counts as inactive or inconclusive. Potency is read from the fitted curve at half-maximal effect.

What do the screens show for `Cc1ccc2nc(N3CCN(C)CC3)[nH]c2c1`?
GBA mod: >77; ERK AVP block: -13%; Luciferase inh: -28%

Results for COP(=S)(OC)SCn1nnc2ccccc2c1=O ?
ERK AVP block: 32µM*

Results for CCCC(=O)Nc1ccc(N2CCN(CC)CC2)c(Cl)c1 ?
GBA mod: 1.7*; ERK AVP block: -1%; Luciferase inh: 0%; Bst PK mod: >57

How did CN(C)C(=O)Oc1ccc(OC(=O)c2ccccc2)cc1 do in these assays?
GBA mod: >77; ERK AVP block: 5%; Luciferase inh: 16µM*; Bst PK mod: inactive

What do the screens show for `CC(C)[C@@]1(NC(=O)[C@@H]2C=C3c4cccc5[nH]cc(c45)C[C@@H]3N(C)C2)O[C@]2(O)[C@H]3CCCN3C(=O)[C@H](Cc3ccccc3)N2C1=O`?
Luciferase inh: -8%

How did CN1CCN(c2ccc3nc(-c4ccc5nc(-c6ccc(O)cc6)[nH]c5c4)[nH]c3c2)CC1 do in these assays?
ERK AVP block: 1%[11.5 µM]; Luciferase inh: 4µM*

What do the screens show for `CCN(CC)CCCN=Cc1c(O)n(Cc2ccc(F)cc2)c(=O)[nH]c1=O`?
GBA mod: >77; ERK AVP block: -1%; Luciferase inh: 13µM*

Results for CCCCCCn1c(O)c(C=NC2CCCCC2N)c(=O)[nH]c1=O (configuration not stated) ?
GBA mod: >77; ERK AVP block: -5%; Luciferase inh: 1.3µM*; Bst PK mod: 2.7*

Results for CCCCC/C=C\C/C=C\C/C=C\C/C=C\CCCC(=O)Nc1ccc(O)cc1 ?
ERK AVP block: -1%; Luciferase inh: 0%

How did COC(=O)[C@@H]1c2cc3c(c(O)c2[C@@H](O)C[C@]1(C)O)C(=O)c1c(O)cc2c(c1C3=O)O[C@H]1O[C@@]2(C)[C@@H](O)[C@H](N(C)C)[C@H]1O do in these assays?
ERK AVP block: 3%[11.5 µM]; Luciferase inh: -1%[11.4 µM]

What do the screens show for `CC(=O)OC1=CC2=CC[C@H]3[C@H]4CCC(=O)[C@@]4(C)CC(=O)[C@]3(S)[C@]2(C)CC1`?
ERK AVP block: -18%[11.5 µM]; Luciferase inh: 1%[11.4 µM]

What do the screens show for `CN1C[C@@H](CS(=O)(=O)N(C)C)C[C@H]2c3cccc4c3c(cn4C)C[C@@H]21`?
ERK AVP block: -8%; Luciferase inh: 2%

Results for Cc1ccc(CS(=O)(=O)CCC(=O)N2CCC3(CC2)OCCO3)cc1 ?
GBA mod: >77; ERK AVP block: 11%; Luciferase inh: 0%; Bst PK mod: >57

What do the screens show for `Cc1ccccc1[N+](=O)[O-]`?
ERK AVP block: 13%

Results for CC1=NN=C(c2ccc(N)cc2)c2cc3c(cc2C1)OCO3 ?
ERK AVP block: 0%; Luciferase inh: 2µM*!

How did [Cl-].[Cl-].[Hg+2] do in these assays?
ERK AVP block: 7.9µM*

Results for COC(=O)C1=C(C)NC(C)=C(C(=O)OC)C1c1ccccc1[N+](=O)[O-] ?
ERK AVP block: 25µM*!; Luciferase inh: 0%[25.5 µM]; Bst PK mod: >26

What do the screens show for `COc1cccc(-n2c(C)nc3ccccc3c2=O)c1`?
Luciferase inh: 1%[25.5 µM]; Bst PK mod: >26

What do the screens show for `CC(C)(C)n1c(O)c(C=Nc2ccc3c(c2)CCC3)c(=O)[nH]c1=O`?
GBA mod: 11*; ERK AVP block: -4%; Luciferase inh: 1%; Bst PK mod: >57

What do the screens show for `COc1ccc2c3c1O[C@@H]1C(=O)CC[C@@]4(O)[C@@H](C2)N(CC2CC2)CC[C@]314`?
ERK AVP block: 11%; Luciferase inh: 1%

What do the screens show for `O=C(Oc1ccc2ccccc2c1Cl)N1CCCC1`?
GBA mod: >77; ERK AVP block: 9%; Luciferase inh: 16µM*

Results for Cc1ccc2nc3c(cc2c1)CC1(C(=O)N(C)C(=O)N(C)C1=O)C1CCCCN31 (configuration not stated) ?
GBA mod: >77; ERK AVP block: -10%; Luciferase inh: 6.3µM*; Bst PK mod: inconclusive

Results for Cc1c([C@@H](C)[C@H]2NC[C@H](C)C[C@@H]2O)ccc2c1C[C@@H]1[C@H]2CC=C2C[C@@H](O)CC[C@@]21C ?
ERK AVP block: 3%[11.5 µM]; Luciferase inh: 5%[11.4 µM]

What do the screens show for `Cc1nc2ccccc2c(=O)n1-n1cnnc1`?
GBA mod: >77; ERK AVP block: 5%; Luciferase inh: -1%; Bst PK mod: >57

Results for CCN1C(=O)/C(=C2\C=Cc3ccccc3N2CC)OC1=S ?
GBA mod: >77; ERK AVP block: 16µM*; Luciferase inh: -1%

What do the screens show for `CN1C(=O)C(C2c3ccccc3C(=O)N2Cc2ccccc2)C(=O)N(C)C1=O` (configuration not stated)?
GBA mod: 12*; ERK AVP block: inconclusive; Luciferase inh: 4%; Bst PK mod: >57

Results for COc1ccc2c(c1OC)CN1CCc3cc4c(cc3[C@H]1C2)OCO4 ?
ERK AVP block: -21%[25.7 µM]; Luciferase inh: -4%[25.5 µM]

Results for COc1ccc2c(c[n+](C)c3c4cc5c(cc4ccc23)OCO5)c1OC ?
ERK AVP block: inconclusive; Luciferase inh: 32µM*

Results for CCN(CC)CCCN=Cc1c(O)n(CCc2ccc(OC)c(OC)c2)c(=O)[nH]c1=O ?
GBA mod: >77; ERK AVP block: 2%; Luciferase inh: 1%; Bst PK mod: >57

What do the screens show for `CCOC(=O)C1SC2(C(F)F)CC1(O)c1c(c(OC)c3occc3c1OC)O2` (configuration not stated)?
ERK AVP block: 20µM*; Luciferase inh: -1%; Bst PK mod: >57

What do the screens show for `C[C@@H]1O[C@H](O[C@H]2C[C@@H](O)[C@]3(CO)[C@H]4[C@H](O)C[C@]5(C)[C@@H](C6=CC(=O)OC6)CC[C@@]5(O)[C@H]4CC[C@]3(O)C2)[C@@H](O)[C@H](O)[C@H]1O`?
Luciferase inh: 0%[11.4 µM]

What do the screens show for `Nc1ncnc2c1ncn2[C@@H]1O[C@@H](COP(=O)(O)CP(=O)(O)OP(=O)(O)O)[C@H](O)[C@@H]1O`?
ERK AVP block: 7%; Luciferase inh: 3%

How did COc1ccc2c(c1O)-c1cccc3c1[C@H](C2)N(C)CC3 do in these assays?
ERK AVP block: -3%; Luciferase inh: 3%

How did O=c1c2ccccc2[se]n1-c1ccccc1 do in these assays?
ERK AVP block: inconclusive; Luciferase inh: 16µM*; Bst PK mod: inactive

How did CN1CC[C@@]2(c3cccc(O)c3)Cc3nc4ccccc4cc3C[C@H]2C1 do in these assays?
ERK AVP block: 0%; Luciferase inh: 25µM*

How did C=CC(=O)OCC(CO)(COC(=O)C=C)COC(=O)C=C do in these assays?
ERK AVP block: 16µM*

What do the screens show for `O=c1cccc2n1C[C@@H]1C[C@H]2CN2CCCC[C@H]12`?
Luciferase inh: -7%[11.4 µM]
